# Sampled rows, rich in hits. Any-hit rate of the full collection: about 1.8%.
# PAD4 FP inh: blocks human protein arginine deiminase 4. Q9UM07. recombinant PAD4, RCA probe fluorescence polarization. inhibition, % at 6.36 µM. 330,000 tested, 0.41% active. AID 485272;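 active = percent inhibition above a cutoff equal to the mean of all tested compounds plus 3 SD, cut at about 15% in these data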;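 note: 0% = PAD4 with RCA probe and DMSO and 100% = probe without PAD4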
# LYPLA1 inh: counter-screen for PME1 inhibitors: inhibitors of human LYPLA1. O75608. recombinant LYPLA1, FP-Rh probe fluorescence polarization. inhibition, % at 5.9 µM. 320,000 tested, 0.16% active. AID 2174;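 active = inhibition above the mean of all tested compounds plus 3 SD, set per campaign, cut at about 14% in these data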;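 note: inhibitors block serine hydrolase probe labeling of LYPLA1 so polarization falls; 0% = enzyme with DMSO and 100% = wells lacking LYPLA1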
# Target sequence (O75608 whole entry, looked up): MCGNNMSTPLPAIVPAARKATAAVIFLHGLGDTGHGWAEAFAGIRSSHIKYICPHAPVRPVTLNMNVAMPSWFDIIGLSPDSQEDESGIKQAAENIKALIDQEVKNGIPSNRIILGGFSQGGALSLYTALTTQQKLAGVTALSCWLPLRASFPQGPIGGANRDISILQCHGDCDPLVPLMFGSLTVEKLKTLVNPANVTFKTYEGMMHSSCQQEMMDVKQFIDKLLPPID
# LYPLA2 counter: LYPLA2 (human) inhibition in PME1 counter-screen | recombinant LYPLA2, FP-Rh probe fluorescence polarization | O95372 | inhibition, % at 5.9 µM | 320,000 tested, 0.38% active;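 active = inhibition above the screen-wide mean plus 3 SD, limit set per campaign, cut at about 26% in these data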;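 note: 0% = LYPLA2 with DMSO and 100% = wells lacking LYPLA2 enzyme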
# Target sequence (O95372 whole entry, looked up): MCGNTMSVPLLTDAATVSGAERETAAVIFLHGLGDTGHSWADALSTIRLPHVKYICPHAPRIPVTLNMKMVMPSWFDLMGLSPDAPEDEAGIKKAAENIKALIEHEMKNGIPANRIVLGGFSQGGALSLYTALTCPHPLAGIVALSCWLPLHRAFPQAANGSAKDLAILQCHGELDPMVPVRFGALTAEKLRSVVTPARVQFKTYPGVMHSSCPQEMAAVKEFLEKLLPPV
# GSTO1 inh: GSTO1 inhibition, counter-screen for RBBP9 inhibitors | AID 1974 | recombinant GSTO1, activity-based probe fluorescence polarization | inhibition, % at 5.96 µM | 300,000 tested, 1.1% active;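 active = inhibition above the campaign mean inhibition plus 3 SD, cut at about 35% in these data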;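 note: 0% = GSTO1-1 with DMSO and 100% = wells lacking GSTO1-1 enzyme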
# Fam108B inh: blocks mouse Fam108B hydrolase in RBBP9 counter-screen; inhibition, % at 9.51 µM; 300,000 tested, 0.33% active; recombinant Fam108B, FP-Rh probe fluorescence polarization;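 active = inhibition above the screen mean inhibition plus 3 SD, computed separately per campaign, cut at about 18% in these data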;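 note: inhibitors lower polarization as less probe binds the enzyme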
# PME-1 inh: PME-1 (human) inhibition | recombinant PME-1, FP-Rh probe fluorescence polarization | AID 2130 | 320,000 tested, 0.53% active | inhibition, % at 5.9 µM | Q9Y570;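 active = inhibition above the campaign mean of all compounds plus 3 SD, cut at about 26% in these data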;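 note: competitive labeling of PME-1 active site by serine hydrolase directed probe; 0% = PME-1 with DMSO and 100% = wells lacking PME-1 enzyme; inhibitors block probe labeling so polarization falls and inhibition rises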
# LYPLA2 conf: counter-screen for PME1 inhibitors: confirmation of human LYPLA2 inhibitors | shares compounds with LYPLA2 counter | recombinant LYPLA2, FP-Rh probe fluorescence polarization | inhibition, % at 5.9 µM | 1,100 tested, 72% active | AID 2232;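 active = mean inhibition across replicates above the hit cutoff set in the primary screen, cut at about 26% in these data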;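 note: blocked labeling of the enzyme by serine hydrolase FP-Rh probe lowers polarization; 0% = enzyme with DMSO and 100% = wells lacking LYPLA2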
# LYPLA2 gel ABPP: blocks human acyl-protein thioesterase 2 in gel ABPP; shares compounds with LYPLA2 counter; 150 tested, 30% active; rhLYPLA2 in mouse brain proteome, gel ABPP FP-Rh; inhibition, % at 20 µM; AID 652029;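 active = inhibition of LYPLA2 enzyme probe labeling above about 50%, limit read from the data; inactive = inhibition below that limit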;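 note: loss of FP-Rh probe labeling of the LYPLA2 gel band measured as band density; 0% = DMSO only control band and 100% = blank gel background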
# * marks the source's active call; other numbers are inactive results; · = no result given.
SMILES,PAD4 FP inh,LYPLA1 inh,LYPLA2 counter,GSTO1 inh,Fam108B inh,PME-1 inh,LYPLA2 conf,others
Cc1cc(=O)n2nc(N3CCC(C(=O)N4CCN(c5ccccc5)CC4)CC3)sc2n1,-1,1,20,6,-3,-2,·,
Oc1cccc(/C=N/Nc2cc(N3CCOCC3)nc(N3CCOCC3)n2)c1,-5,-3,-1,2,2,3,·,
COc1ccc(C(=O)c2coc3c2C(=O)C(=O)c2ccccc2-3)cc1,-11,2,3,24,6,14,·,
O=C1NCCCCC1NS(=O)(=O)c1ccc(F)c(F)c1 (stereo not given),0,-3,-3,3,-4,0,·,
Nc1nonc1-n1nnc(C(=O)N/N=C/c2cc(Cl)ccc2O)c1CN1CCCCCC1,-1,-4,-2,-7,-5,-4,·,
O=C(O)c1cc([N+](=O)[O-])c(NCCC2=CCCCC2)c([N+](=O)[O-])c1,2,1,8,-18,5,-3,·,
NC(=O)CC(NC(=O)c1ccc(Br)cc1)c1ccc(N2CCN(c3ccccn3)CC2)c([N+](=O)[O-])c1 (stereo not given),4,3,50*,4,-3,13,57*,LYPLA2 gel ABPP=37
COc1ccc(-n2nc(C(=O)NCC(=O)NCCCN3CCOCC3)c3ccccc3c2=O)cc1OC,3,0,3,10,2,1,·,
Cn1c(=O)c2c(ncn2CC(=O)N2CCN(c3ccc([N+](=O)[O-])cc3)CC2)n(C)c1=O,2,3,40*,13,0,3,43*,
Cc1cc(OCC(=O)Nc2ccc(CN3CCOCC3)cc2)c2c(C)c(C)c(=O)oc2c1,2,-1,30*,-8,-7,-1,36*,
Cc1ccc(C)c(NC(=O)C(OC(=O)c2cnc(C)cn2)c2ccccc2)c1 (stereo not given),-3,3,0,-4,-2,-2,·,
O=C1N(Cc2cccnc2)C[C@@H]2C[C@@H](c3cccc(Oc4ccccc4)c3)N3CCC[C@@]123,-2,5,27*,-7,-3,5,18,
O=C(Cc1ccc(-n2c(=O)[nH]c3ccsc3c2=O)cc1)N1CCN(c2ccc(Cl)cc2)CC1,-3,2,31*,-5,4,-3,29*,
CC(C)c1nnc(NC(=O)CCCCCN2C(=O)C3C4C=CC(C4)C3C2=O)s1 (stereo not given),-2,2,1,1,2,-3,·,
CCCc1cc(NCCCO)n2c(nc3ccccc32)c1C#N,5,-1,-1,-10,6,11,·,
N#C/C(=C\c1cccnc1)c1ccccn1,1,1,4,3,5,3,·,
CC(=O)N1CCN(C(=O)c2ccc3c(c2)S(=O)(=O)c2ccccc2C3=O)CC1,2,3,32*,4,10,-3,32*,
COc1ccccc1NC(=O)NCCN1CCN(c2cccc(Cl)c2)CC1,-7,6,43*,1,-4,5,32*,
COc1ccc(C)cc1NC(=O)C1CCN(C(=O)c2ccc(C(C)(C)C)cc2)CC1,-1,10,41*,-1,-2,2,44*,
Cc1nn(CCc2nn[nH]n2)c2nc(-c3ccc(C4CCCCC4)cc3)cc(C(F)(F)F)c12,-5,-9,-5,-55,-14,-15,·,
O=[N+]([O-])c1ccc(Oc2cccc(C(F)(F)F)c2)nc1,2,1,41*,8,3,-3,75*,LYPLA2 gel ABPP=47
Cc1ccc(Cl)cc1NC(=S)N(CCCN1CCN(C)CC1)Cc1ccco1,0,1,3,2,1,4,·,
O=C1NCCCCC1NS(=O)(=O)c1cccc(C(F)(F)F)c1 (stereo not given),1,-1,-4,5,-1,1,·,
N#Cc1cccc(NS(=O)(=O)c2ccc(S(=O)(=O)N3CCOCC3)cc2)c1,-3,-2,0,·,·,0,·,
CSc1ccccc1OCc1cc(C(=O)N2CCSCC2)no1,0,-1,-2,3,2,-5,·,
SMILES,PAD4 FP inh,LYPLA1 inh,LYPLA2 counter,GSTO1 inh,Fam108B inh,PME-1 inh,LYPLA2 conf,others
O=C(COC(=O)c1ccc(O)cc1)c1ccc(S(=O)(=O)N2CCCCC2)cc1,-1,4,44*,·,·,0,35*,
O=c1cc(N2CCCCC2)c(-c2ccccc2)nn1Cc1ccc(Cl)cc1,-4,-2,2,-3,0,8,·,
COc1ccc(C(=O)NC(=S)Nc2ccccc2N2CCOCC2)cc1[N+](=O)[O-],-3,0,12,-8,-1,8,·,
O=C(CCCN1C(=O)c2cccc3cccc(c23)C1=O)N1CCN(c2ccc(F)cc2)CC1,-3,11,54*,-8,6,4,50*,
COc1ccc2nc3ccccc3nc2c1NC(=O)c1ccc(Cl)cc1Cl,-3,3,3,-3,-1,9,·,
COc1ccc(N2CCN(CCCNC(=O)c3cc4sccc4n3C)CC2)cc1,0,4,33*,1,1,-1,32*,
COc1ccc(Cl)cc1C(=O)Nc1cccc(-c2ccc3nncn3n2)c1,-11,7,27*,-14,3,-5,30*,
O=[N+]([O-])c1ccc(Oc2ccc(/C=N/O)cc2)nc1,1,5,41*,10,7,-4,26*,
O=C1CSC(=Nc2ccc(Cl)cc2)N1Cc1ccco1,-8,8,26*,1,-6,4,28*,
COc1ccc(OCC(O)Cn2c(N)nc3c2c(=O)[nH]c(=O)n3C)cc1 (stereo not given),0,2,-3,5,3,-3,·,
O=C1C(=O)c2ccccc2C([O-])=C1[n+]1ccccc1,-10,3,10,24,-1,1,·,
CN(CCOC(=O)/C=C/c1ccco1)Cc1ccccc1,3,0,2,-3,-5,2,·,
COc1ccc(N2CCN(C(=O)c3ccc4c(c3)CCN4S(=O)(=O)c3ccccc3)CC2)cc1,0,-1,35*,-7,0,3,41*,
Cc1ccsc1/C=N/NC(=O)c1cc(-c2ccncc2)nc2ccccc12,-2,-6,-4,-5,-1,4,·,
S=C(NCCCN1CCOCC1)Nc1ccc(Cl)cc1,-6,1,27*,8,4,-1,-5,
O=C(O)c1ccc(CN2C(=O)c3ccc(Oc4ccc([N+](=O)[O-])cc4)cc3C2=O)cc1,-11,-5,59*,7,-4,-5,66*,LYPLA2 gel ABPP=59*
CCCCn1c(=O)nc2n(-c3ccc(C)cc3)c3ccccc3cc-2c1=O,-5,-2,-1,3,-3,-2,·,

# Bioassay records (PubChem BioAssay)
